# Reference: PubChem BioAssay AID743326 (National Center for Advancing Translational Sciences (NCATS), 2014)
# Activity calls are given as the source filed them. Calls follow the shape of the full dose curve.
# Test: qHTS profiling of Chloroquine Analogs as inhibitors of Plasmodium falciparum (DD2) proliferation
# Details: Potency: Plasmodium falciparum Dd2 proliferation inhibition; series mostly up to 28.7 µM; activity change, negative = inhibition: at the top concentration
# Description: Plasmodium falciparum is a virulent malarial parasite that kills 1-2 million people worldwide each year. Transmitted by mosquitoes, the sporozoite form of the parasite enters the blood stream to infect hepatocytes, where they become merozoites that infect red blood cells (erythrocytes). Within erythrocytes, merozoites begin a […] cycle of growth and division, after which the parasite is released to infect new red blood cells. Gametocytes, which form within erythrocytes as well, circulate in the bloodstream and are ingested by the mosquito, thereby completing the life cycle. To profile malarial isolates for differential chemical responses and to identify inhibitors of malarial growth, an assay that measures P. falciparum growth and replication within erythrocytes was employed. This assay uses a DNA binding fluorescent dye (SYBR Green) to detect parasite DNA following cell lysis. Because mature erythrocytes lack DNA, only Plasmodium-derived DNA is detected.
# The SYBR Green viability assay was adapted from a method described previously (Plouffe et al., 2008). For screening 3 ul culture medium was dispensed into 1536 well black clear bottom plates (Aurora Biotechnologies) using a Multidrop Combi (Thermo Fisher Scientific Inc.), 23 nL compounds in DMSO were added by a pin tool (Kalypsys), and 5 ul of erythrocytes infected with P. falciparum (0.3% parasitemia, 2.5% hematocrit final concentration) were added. The plates were incubated at 37 C in a humidified incubator in 5% CO2 for 72 h, and 2 ul lysis buffer (20 mM Tris HCl, 10 mM EDTA, 0.16% saponin, 1.6% triton X, 10X SYBR Green I supplied as 10,000X […] by Invitrogen) was added to each well. The plates were mixed for 25 sec with gentle shaking and incubated overnight at room temperature in the dark. The following morning, fluorescence intensity at 485(14) nm excitation and 535(25) nm emission wavelengths was measured on an EnVision (Perkin Elmer) plate reader. Plate reads were normalized relative to the control inhibitor (0.29 uM artemisinin) and vehicle (DMSO) wells present on each plate and then corrected by an algorithm using vehicle-only control plates at the beginning and end of the compound plate stack.
Compound,Potency,"activity change, negative = inhibition"
CSc1cccc(NC(=O)CC[C@H]2O[C@@H]3O[C@]4(C)CC[C@H]5[C@H](C)CC[C@@H]([C@@H]2C)[C@@]35OO4)c1,26.6 nM (active),–
CCN(CC)CCCC(C)Nc1ccnc2cc(Cl)ccc12 (stereo not given),–,193% (inactive)
C[C@@H]1[C@@H](CC(C[C@H]2O[C@@H]3O[C@]4(C)CC[C@@H]5[C@H](C)CC[C@@H]([C@H]2C)[C@@]35OO4)C(=O)NCc2ccc(F)cc2)O[C@@H]2O[C@]3(C)CC[C@H]4[C@H](C)CC[C@@H]1[C@@]24OO3 (stereo not given in full),–,-100% (inactive)
CN([C@@H](Cc1ccc(OS(=O)(=O)c2cccc3cnccc23)cc1)C(=O)N1CCN(c2ccccc2)CC1)S(=O)(=O)c1cccc2cnccc12,–,200% (inactive)
Cc1cccc(C)c1NC(=O)C(C)N (stereo not given),–,-16% [at 14.2 µM] (inactive)
CC(C)N=C(N)N=C(N)Nc1ccc(Cl)cc1,–,190% (inactive)
C#C[C@]1(O)CC[C@@H]2[C@H]3CCC4=CC(=O)CC[C@H]4[C@H]3C(=C)C[C@@]21CC,–,-96.6% (inactive)
Cc1oncc1C(=O)Nc1ccc(C(F)(F)F)cc1,–,-19.1% (inactive)
CC(C)(C)c1cc(O)c(CN)c(C(C)(C)C)c1,–,180% (inactive)
CO[C@H]1O[C@@H]2O[C@@]3(C)CC[C@@H]4[C@@H](C)CC[C@@H]([C@H]1C)[C@@]24OO3,–,172% (inactive)
COC(=O)C1C2CC3c4[nH]c5cc(OC)ccc5c4CCN3CC2CC(OC(=O)c2cc(OC)c(OC)c(OC)c2)C1OC (stereo not given),–,196% [at 57.5 µM] (inactive)
COCC(=O)O[C@]1(CCN(C)CCCc2nc3ccccc3[nH]2)CCc2cc(F)ccc2[C@@H]1C(C)C,–,-101% (inactive)
CCOc1ccc(F)cc1C1(O)C(N)=Nc2ccc(Cl)cc21 (stereo not given),66.8 nM (active),–
CCOc1ccccc1O[C@H](c1ccccc1)[C@H]1CNCCO1,–,201% (inactive)
CC(CNC1CCCCC1)OC(=O)c1ccccc1 (stereo not given),–,-39.4% [at 14.2 µM] (inactive)
CC(=O)O[C@@]12CO[C@@H]1C[C@H](O)[C@@]1(C)C(=O)[C@H](O)C3=C(C)[C@@H](OC(=O)[C@H](O)[C@@H](NC(=O)OC(C)(C)C)c4ccccc4)C[C@@](O)([C@@H](OC(=O)c4ccccc4)[C@H]21)C3(C)C,–,-97.1% (inactive)
C[C@@H]1CC[C@H]2[C@@H](C)C(=O)O[C@@H]3OC4(C)CC[C@@H]1C32OO4 (stereo not given in full),–,171% [at 57.5 µM] (inactive)
NC(=NCc1ccccc1)NC(=O)c1nc(Cl)c(N)nc1N,–,-94.1% (inactive)
O[C@H](c1cc(C(F)(F)F)nc2c(C(F)(F)F)cccc12)[C@H]1CCCCN1,–,192% [at 14.2 µM] (inactive)
CCc1nc(N)nc(N)c1-c1ccc(Cl)cc1,–,-2.13% (inactive)

Compound,Potency,"activity change, negative = inhibition"
C=Cc1c(C)c2cc3nc(cc4[nH]c(cc5nc(cc1[nH]2)C(C)=C5CCC(=O)OC)c(CCC(=O)O)c4C)[C@@]1(C)C3=CC=C(C(=O)OC)[C@H]1C(=O)OC,359 nM (active),–
C=CCON=C(C[C@H]1O[C@@H]2O[C@]3(C)CC[C@@H]4[C@H](C)CC[C@@H]([C@H]1C)[C@@]24OO3)[C@H]1O[C@@H]2O[C@]3(C)CC[C@H]4[C@H](C)CC[C@@H]([C@@H]1C)[C@@]24OO3,–,197% (inactive)
CC1=CC(=O)c2ccccc2C1=O,–,-98.6% (inactive)
Clc1ccc(COC(Cn2ccnc2)c2ccc(Cl)cc2Cl)c(Cl)c1 (stereo not given),–,-98.7% [at 14.2 µM] (inactive)
COc1cc2c(Nc3ccc(NC(=O)c4ccccc4)cc3)ncnc2cc1OCCCN1CCOCC1,749 nM (active),–
O=C(Nc1ccc(Cl)cc1)Nc1ccc(Cl)c(Cl)c1,–,176% (inactive)
Cc1cccc(C)c1OCC(=O)N[C@@H](Cc1ccccc1)[C@@H](O)C[C@H](Cc1ccccc1)NC(=O)[C@H](C(C)C)N1CCCNC1=O,–,-98.3% (inactive)
COc1cc2c(cc1C(F)(F)F)N(C(=O)Nc1cc(F)cc(-c3cccnc3)c1)CC2,–,177% (inactive)
CC[C@@H](C)[C@H]1O[C@]2(CC[C@H]1C)C[C@@H]1C[C@@H](CC=C(C)[C@@H](O[C@H]3C[C@H](OC)[C@@H](O[C@H]4C[C@H](OC)[C@@H](O)[C@H](C)O4)[C@H](C)O3)[C@@H](C)C=CC=C3CO[C@@H]4[C@H](O)C(C)=C[C@@H](C(=O)O1)[C@]34O)O2,–,-103% (inactive)
CN(C)CCOC(c1ccccc1)c1ccccc1,1500 nM (active),–
CNC(=O)c1cc(Oc2ccc(NC(=O)Nc3ccc(Cl)c(C(F)(F)F)c3)cc2)ccn1,–,183% (inactive)
C[C@H]1Cc2c([nH]c3cc(Cl)c(F)cc23)[C@@]2(N1)C(=O)Nc1ccc(Cl)cc12,–,-103% (inactive)
CCCCN(CCCC)CCC(O)c1cc2c(Cl)cc(Cl)cc2c2cc(C(F)(F)F)ccc12 (stereo not given),–,210% [at 14.2 µM] (inactive)
CCCCCCCCCCOc1cc2c(=O)c(C(=O)OCC)c[nH]c2cc1OCC,–,-98.2% (inactive)
C[C@H]1[C@@H](OC(=O)CCC(=O)O)O[C@@H]2OC3(C)CC[C@H]4[C@H](C)CC[C@@H]1[C@@]24OO3,–,-102% (inactive)
CN(C)CC/C=C1\c2ccccc2COc2ccccc21,1430 nM (active),–
Cn1cncc1[C@@](N)(c1ccc(Cl)cc1)c1ccc2c(c1)c(-c1cccc(Cl)c1)cc(=O)n2C,–,193% (inactive)
CCc1ccc(OCc2ccccc2C(=O)Nc2ccc3nc(C)cc(N)c3c2)cc1,–,-100% (inactive)
O=C(C[C@@H]1NCCC[C@@H]1O)Cn1cnc2ccccc2c1=O,–,-101% (inactive)
C/C(=C\c1csc(C)n1)[C@@H]1C[C@@H]2O[C@]2(C)CCC[C@H](C)[C@H](O)[C@@H](C)C(=O)C(C)(C)[C@@H](O)CC(=O)O1,–,24.3% (inactive)
